This excerpt belongs to a sample that is enriched for hits.
ST2 inh – IL1RL1 inhibition | Q01638 | AlphaLISA ST2-Fc/biotin-IL-33 interaction, 1 h | inhibition, % for hits at 17 µM | actives 2.3% (n = 78,000) | AID 1259354; in the data active means inhibition above about 30%
Target sequence (Q01638 whole entry, looked up): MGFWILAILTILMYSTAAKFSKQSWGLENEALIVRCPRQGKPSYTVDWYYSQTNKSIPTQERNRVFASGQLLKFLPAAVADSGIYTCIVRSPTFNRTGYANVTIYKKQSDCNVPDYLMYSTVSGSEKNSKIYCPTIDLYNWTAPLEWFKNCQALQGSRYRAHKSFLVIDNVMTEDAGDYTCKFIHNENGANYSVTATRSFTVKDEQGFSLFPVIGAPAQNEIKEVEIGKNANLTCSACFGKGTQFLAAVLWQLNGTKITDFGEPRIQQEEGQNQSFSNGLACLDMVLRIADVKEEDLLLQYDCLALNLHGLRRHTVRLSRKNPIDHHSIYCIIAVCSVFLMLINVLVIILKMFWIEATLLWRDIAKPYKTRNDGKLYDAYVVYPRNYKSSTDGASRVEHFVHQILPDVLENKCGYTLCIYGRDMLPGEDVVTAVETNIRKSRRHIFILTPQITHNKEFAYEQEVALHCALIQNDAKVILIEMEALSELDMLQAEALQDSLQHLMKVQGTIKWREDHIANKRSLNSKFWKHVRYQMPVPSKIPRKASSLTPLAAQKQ
A number is an active result; i = inactive.

SMILES	ST2 inh
Cc1ccc(-n2nc3ccc(NC(=O)c4ccc5c(c4)OCCO5)cc3n2)cc1Cl	34.0%
O=C(Nc1cccc(-c2ccco2)c1)C1CCN(Cc2cccn2-c2ccccn2)CC1	32%
COc1ccc(NC(=O)CN2CCCN(Cc3cccc(F)c3)S2(=O)=O)cc1Cl	i
CC1(C)C=Cc2c(cc3oc(-c4ccc(O)cc4)cc(=O)c3c2O)O1	i
Cc1nc(C)n(CC(C)C(=O)NCc2ccc3[nH]c4c(c3c2)CCCC4)n1 (configuration not stated)	i
COc1ccc2cc3cc(C(=O)N4CCN(c5cccc(Cl)c5)CC4)oc3nc2c1	i
CN1CCN(C(=O)CN2C(=O)S/C(=C\c3ccc(Cl)cc3)C2=O)CC1	i
CC1CCCN(c2ccc(C(F)(F)F)cn2)C1 (configuration not stated)	i
COc1cc(Br)c(CN2CCN(Cc3ccccc3)CC2)cc1OC	i
Cc1cccc(N2C(=O)CC(N3CCOCC3)C2=O)c1 (configuration not stated)	i
Cn1c(C(O)(c2ccccc2)c2nc3ccccc3n2C)nc2ccccc21	i
COc1ccccc1/C=C/C1=NC(=C\c2c(F)cccc2Cl)/C(=O)O1	i
CCOc1cccc(C(Nc2ccccn2)c2ccc3ccc(C)nc3c2O)c1O (configuration not stated)	i
O=C(NC[C@H]1O[C@@H](CC(=O)N2CCOCC2)[C@H](O)[C@@H]1O)c1ccc2c(c1)OCO2	i
C=CCc1cccc2cc(C(=O)NC(C)c3ccccc3)c(=O)oc12 (configuration not stated)	i
COc1ccc(C=Nc2ccc3[nH]c(=O)[nH]c3c2)cc1OC	i
CS(=O)(=O)c1ccc(N2CCN(c3ccccc3)CC2)c([N+](=O)[O-])c1	i
Cc1ccccc1-n1c(N)c(C#N)c2nc3ccccc3nc21	30.0%
COC(=O)c1cc2n(n1)CCN(c1ncccn1)C2	i
O=C1CSC(c2ccc([N+](=O)[O-])cc2)N1c1ccc(F)cc1F (configuration not stated)	i
COc1ccc(C(=O)Nc2ccc3nn(-c4ccc(F)cc4)nc3c2)cc1OC	i
COc1ccc(S(=O)(=O)N2C[C@@H]3C[C@H](C2)c2ccc(-c4ccc(OC(F)(F)F)cc4)c(=O)n2C3)cc1	i
CC(C)c1nnc(NC(=O)c2ccc(Br)cc2)s1	i
Cc1[nH]nc(SCC(=O)Nc2cc(Cl)ccc2O)c1[N+](=O)[O-]	i
O=C(NCc1ccco1)C1CC(=O)N(c2ccc(Br)cc2)C1 (configuration not stated)	i
SMILES	ST2 inh
NC(CO)C(O)c1ccc([N+](=O)[O-])cc1 (configuration not stated)	i
O=C(Nc1ccc(I)cc1)c1cccc([N+](=O)[O-])c1	i
Cc1ccc(N=Cc2cc(Br)cc(Cl)c2O)c(O)c1	i
O=[N+]([O-])c1ccccc1OCCOc1cccc2cccnc12	i
CCc1ccc(OCC(=O)Nc2ccc3c(c2)OCO3)cc1	i
CN(CCC#N)C12CC3CC(CC(C3)C1)C2	i
CSc1nnc(CC2CCN(C(=O)CN(C)Cc3cccnc3)CC2)n1C	i
O=C(NC(Nc1ccc(C(F)(F)F)cc1Cl)C(Cl)(Cl)Cl)c1cccnc1 (configuration not stated)	63%
COc1ccc(-c2nc3s/c(=C\c4ccco4)c(=O)n3n2)cc1	i
CCOc1ccc(C2=C(CN3CCOCC3)C(c3ccccc3)c3ccccc3O2)cc1 (configuration not stated)	31%
COc1ccc(NCC(O)Cn2c(C)c(C)c3ccccc32)cc1 (configuration not stated)	32.0%
Cc1ccc(SCC(=O)Nc2ccc(C)c(OCc3cc(=O)n4cccc(C)c4n3)c2)cc1	i
CCN(CC)c1cc(C)c2cc(NC(=O)Cn3c(=O)oc4ccccc43)ccc2n1	i
COC(=O)[C@H](NC(=O)[C@@H]1C[C@H](NC(=O)Nc2cccc(SC)c2)CN1C(=O)C=C(C)C)C(C)C	i
Cc1ncc(CC(=O)NC2CC(=O)N(C3Cc4ccccc4C3)C2)c(=O)[nH]1 (configuration not stated)	i
O=C(NCC(c1cccnc1)N1CCOCC1)c1nc(N2CCCC2)nc2c1CCCC2 (configuration not stated)	i
Cc1ccc(C(=O)/C=C/C=C/C=C/N(C)C)o1	39%
O=C(NCc1ccccn1)C1CC(=O)N(CCc2ccccc2)C1 (configuration not stated)	i
Cc1cc(N2C(=O)c3cccc([N+](=O)[O-])c3C2=O)no1	i
O=C(c1nc(N2CCCC2)nc2c1CCCC2)N1CCN(Cc2ccc3c(c2)OCO3)CC1	32.0%
Cc1cc(NC(=O)c2cc(-c3ccc4c(c3)OCO4)on2)no1	i
COc1cccc(NC(=O)CN(c2ccc(Cl)c(Cl)c2)S(C)(=O)=O)c1	96.0%
COc1cc(NC(=O)/C=C/c2ccc(Cl)cc2)ccc1NC(=O)c1ccco1	i
Cc1cc(C)c([N+](=O)[O-])cc1-c1ccc(C=C2C(=O)NC(=O)NC2=O)o1	36%
OCCCn1c(-c2ccc(F)cc2)csc1=Nc1ccc(Cl)cc1	46.0%
SMILES	ST2 inh
Cc1cccc(C2=N/C(=C\c3c(F)cccc3Cl)C(=O)O2)c1	i
CC(C)Cc1cc(C(=O)N[C@@H]2c3ccccc3C[C@@H]2O)n(C)n1	i
COc1ccc(Nc2cc(C)nc(N3CCN(S(=O)(=O)c4ccc(OC)c(C)c4)CC3)n2)cc1	i
COc1cc2c(cc1OC)C(C(=O)NCCN(C)C)C(c1ccccc1F)N(C)C2=O (configuration not stated)	32%
NC(=O)c1sc2nc3c(cc2c1N)CCCC3	i
CCN(Cc1ccncc1)C1CCCN(C(=O)c2cc3cc(F)ccc3[nH]2)C1 (configuration not stated)	i
O=C(COc1ccccc1)OCC(=O)N1c2ccccc2Sc2ccccc21	i
COc1ccc(S(=O)(=O)N(CC(=O)NCc2ccco2)Cc2ccccc2)cc1	i
Cn1c(=O)c2c(nc(N3CCCCC3)n2Cc2c(Cl)cccc2Cl)n(C)c1=O	31%
N#C/C(=C\c1ccco1)c1nc(-c2cc3cc(Br)ccc3oc2=O)cs1	i
Cc1cc(-c2c(-c3ccccc3)ncn2CCOc2nonc2C)n[nH]1	i
CCOc1ccc(-c2nc3s/c(=C\C=C\c4ccccc4OC)c(=O)n3n2)cc1	i
Cn1c(=O)cc2c3c(c(Br)ccc31)C(=O)c1ccccc1-2	i
CCOC(=O)c1sc(-c2ccccc2)cc1NC(=O)c1cc(=O)c2ccccc2o1	i
COc1cc(C(C[N+](=O)[O-])c2c(C)[nH]c3ccccc23)ccc1O (configuration not stated)	i
Cc1ccc(Cc2ccccc2C(=O)NC2CCC(n3cnnc3)CC2)cc1 (configuration not stated)	i
Cc1ccc(-n2nc3ccc(NC(=O)COc4ccccc4)cc3n2)cc1Cl	i
COc1ccc(N(CC(=O)Nc2ccc(C)c(Cl)c2)S(C)(=O)=O)cc1	i
Cc1cc(C)c(/C=C/C(=O)c2cccs2)c(C)c1	44.0%
CC(C)(C)C(=O)Nc1c(C(=O)Nc2cccc(F)c2)oc2ccccc12	i
Cc1ccc(-c2cc(C(=O)O)c3cc4c(C(=O)O)cc(-c5ccc(C)o5)nc4cc3n2)o1	91.0%
CC(=O)Nc1ccc(C(=O)Nc2ccccc2Cl)cc1	i
C=C(C)CN(CC)Cc1ccc(-c2ccccc2[N+](=O)[O-])o1	33%
O=C(Nc1cccc(Cl)c1)c1cccc([N+](=O)[O-])c1	92%
COc1cccc(NC(=O)CCCc2ccccc2)c1	i
CC(=O)NC(=O)c1cc2cc(Br)ccc2oc1=Nc1cccc(F)c1	i
COc1c(Cl)cc(Cl)cc1/C=C1\N=C(c2ccccc2)OC1=O	i
Cc1nc2c(c(=O)n1C)CCN(C(=O)Nc1ccc3c(c1)OCO3)CC2	i
CC(=O)NC(=O)c1cc2cc(Cl)cc(Cl)c2oc1=Nc1cccc(C#N)c1	i

Screens (PubChem BioAssay)
